Experimental findings from PubChem BioAssay are described below.

Experiment [1] in a line: inhibitors of TNFa-induced NFkB p65 translocation, primary screen, imaging, HUVEC, MLSMR starter and 10KST1 sets (AID 438;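 active = inhibition above 20% together with a positive visual image hit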;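 also: compound added about 3h40 before a 20 min TNFalpha stimulation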;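 as to inhibition: signal is the nuclear over cytoplasmic p65 intensity ratio per well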). The note with it: HUVEC TNFa-induced p65 nuclear translocation; cell count: measured here: nuclei count (cytotoxicity indicator), at 2.08 µM; inhibition: at 2 µM, stronger effect = higher value, 0% TNFa-plus-vehicle, 100% no-TNFa wells.
Experiment [2] can be described thus: reduction of polyQ htt aggregates in cells – imaging, exon1htt(103Q)mCFP cells, high-content imaging, primary screen (AID 483;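 active = visual image review flags a hit and inhibition of aggregation exceeds 20%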;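 also: compound exposure lasted 3 days before fixation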;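 as to nuclei count: percent of the per-plate median nuclei count of sample wells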). The note with it: exon1htt(103Q)mCFP cell line, aggregate imaging, at 2 µM; inhibition of aggregation: stronger effect = higher value; nuclei count: measured here: cell count, toxicity.
A short description of experiment [3]: endothelial E-selectin expression blockers – imaging, HUVEC, immunofluorescence, MLSMR starter and 10KST1 sets, primary screen (AID 487;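 active = visually confirmed hit in the image check and inhibition above 20%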;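 as to inhibition: signal is fraction of cell area covered by stained E-selectin grains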;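 as to nuclei count: 100% = median nuclei count of all wells on the same plate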). The note with it: HUVEC TNFalpha-induced E-selectin immunofluorescence imaging, at 2 µM; inhibition: stronger effect = higher value; nuclei count: measured here: cell number, toxicity.
The target of experiment [4] is Voltage-gated potassium channel subunit beta-2 (Rattus norvegicus) (UniProt P62483). As to the kind of experiment: inhibitors of rat Kvbeta2 reductase activity – biochemical, NADPH fluorescence, primary screen (AID 622;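 active = fluorescence slope higher than the sample average by over 3 SD, cut at about -0.22 in these data, passing the limit was not always enough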;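 also: slope of raw intensity against log time taken from 70 to 1610 s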). The note with it: recombinant KvBeta, 4-cyanobenzaldehyde reduction, at 10 µM, stronger effect = higher value.
Sequence of Voltage-gated potassium channel subunit beta-2 (Rattus norvegicus) (P62483 whole entry, looked up): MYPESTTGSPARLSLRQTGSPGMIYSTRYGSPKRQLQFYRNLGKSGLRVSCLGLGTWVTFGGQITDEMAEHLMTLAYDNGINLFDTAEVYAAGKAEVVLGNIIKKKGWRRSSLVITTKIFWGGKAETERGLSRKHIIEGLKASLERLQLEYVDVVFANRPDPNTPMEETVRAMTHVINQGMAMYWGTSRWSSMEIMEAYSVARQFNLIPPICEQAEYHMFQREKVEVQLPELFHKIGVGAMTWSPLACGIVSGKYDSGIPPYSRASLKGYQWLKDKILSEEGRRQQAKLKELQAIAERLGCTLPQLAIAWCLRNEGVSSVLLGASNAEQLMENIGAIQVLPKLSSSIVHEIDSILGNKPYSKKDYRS
Experiment [5] has the same target. As to the kind of experiment: enhancers of rat Kvbeta2 NADPH turnover – biochemical, NADPH fluorescence, primary screen (AID 623;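 active = NADPH fluorescence slope more negative than the mean of all samples by about 3 SD, 99.7% confidence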;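 also: fluorescence intensity change per second fitted from 20 to 320 s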). The note with it: Recombinant KvBeta, NADPH fluorescence decrease slope, 10 min; at 10 µM; stronger effect = lower value.
Experiment [6] concerns the target Alpha-2C adrenergic receptor (Homo sapiens) (UniProt P18825). Put plainly: compounds altering alpha2C-coupled GIRK flux – cell-based, HEK293 alpha2C/GIRK1/2, thallium flux, primary screen (AID 624;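 active = fluorescence slope after compound addition differing from the mean of all screened samples at 99.7% confidence, in either direction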;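 also: slope of fluorescence ratio to pre-addition baseline per second over 15 to 24 s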). The note with it: thallium flux BTC fluorescence, at 10 µM, actives lie on both sides.
Experiment [7] is described as follows: blockers of RIG-like receptor reporter activation – cell-based, Sendai virus stimulus, luciferase, 10K MLSCN set, TLR/RLR signaling modifier project, primary screen (AID 602276).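 Also: firefly luciferase from ISG56 promoter only with Renilla not read in this screen; 0% = Sendai virus plus DMSO and 100% = medium plus DMSO without virus.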 The note with it: HEK293 RL24 IRF3 luciferase reporter, at 10 µM, stronger effect = higher value.
Experiment [8] is described as follows: TLR3 IRF3 reporter activation blockers – cell-based, poly I:C stimulus, luciferase, 10K MLSCN set, primary screen (AID 602277;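 active = inhibition of the reporter signal at or above 50%; inactive = inhibition below 50%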). The note with it: HEK293-TLR3 RL24 IRF3 luciferase reporter, at 10 µM, stronger effect = higher value.

Active and inactive are the calls of the source.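 The calls were made as follows, unless noted: active = inhibition at or above 50% at 10 µM; inactive = inhibition below 50%.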

Sequence of Alpha-2C adrenergic receptor (Homo sapiens) (P18825 whole entry, looked up): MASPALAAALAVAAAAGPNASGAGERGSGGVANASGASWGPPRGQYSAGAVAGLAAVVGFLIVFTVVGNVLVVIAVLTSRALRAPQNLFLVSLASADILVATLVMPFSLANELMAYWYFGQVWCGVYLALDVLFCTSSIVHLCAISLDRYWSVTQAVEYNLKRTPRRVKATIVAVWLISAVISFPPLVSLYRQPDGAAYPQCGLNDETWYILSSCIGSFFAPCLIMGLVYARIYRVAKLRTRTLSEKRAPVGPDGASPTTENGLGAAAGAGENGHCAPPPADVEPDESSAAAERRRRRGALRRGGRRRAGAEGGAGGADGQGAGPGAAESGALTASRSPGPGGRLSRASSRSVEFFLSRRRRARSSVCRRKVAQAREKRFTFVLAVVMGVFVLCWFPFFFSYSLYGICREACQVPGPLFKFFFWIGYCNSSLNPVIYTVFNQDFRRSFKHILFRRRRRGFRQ

Regarding `COC(=O)C1(C(F)(F)F)N=C2Sc3ccccc3N2C(N2CCOCC2)=N1` (centres undefined), in experiment [1], the cell count is 760. Also, the inhibition in experiment [1] was -8.1% (inactive); in experiment [3], -62.6% (inactive); in experiment [7], 11.6% (inactive); in experiment [8], 26.4% (inactive). For the same compound, in experiment [2], the inhibition of aggregation is 8.1% (inactive). The nuclei count in experiment [2] was 76.2%; in experiment [3], 107%. Further, the fluorescence slope in experiment [4] was -0.54 (inactive). In experiment [5], the NADPH fluorescence slope is -4.9e-05 (inactive). Further, the slope in experiment [6] was 0.00667 (inactive).
For the compound `CCOCCn1c(CN2CCN(CC)CC2)nc2c1c(=O)n(C)c(=O)n2C`, the cell count in experiment [1] was 638. In addition, the inhibition in experiment [1] is 2.9% (inactive); in experiment [3], -15.7% (inactive); in experiment [7], 4.19% (inactive); in experiment [8] it was 33.7% (inactive). In addition, the inhibition of aggregation in experiment [2] is 12.8% (inactive). For the same compound, the nuclei count in experiment [2] was 92.7%; in experiment [3] it was 110%. In addition, the fluorescence slope in experiment [4] was -0.568 (inactive). The NADPH fluorescence slope in experiment [5] was -2.7e-05 (inactive). In addition, the slope in experiment [6] is 0.0075 (inactive).
For the compound `O=C(NCc1ccccc1)c1cc(-c2ccco2)on1`, in experiment [1], the cell count was 445. For the same compound, the inhibition in experiment [1] is -0.9% (inactive); in experiment [3] it was -18.9% (inactive); in experiment [7], -27.8% (inactive); in experiment [8], -74.9% (inactive). Further, the inhibition of aggregation in experiment [2] is -0.2% (inactive). In addition, the nuclei count in experiment [2] was found to be 102%; in experiment [3], 103%. In experiment [4], the fluorescence slope was -0.506 (inactive). Besides, the NADPH fluorescence slope in experiment [5] is -3.5e-05 (inactive). For the same compound, the slope in experiment [6] was 0.00556 (inactive).
As to `Cc1cc(C)n2cc(CSc3nnnn3-c3ccc(Cl)cc3)nc2n1`, the cell count in experiment [1] is 446. Besides, the inhibition in experiment [1] was 2.4% (inactive); in experiment [3], 15.8% (inactive); in experiment [7], 19.2% (inactive); in experiment [8] it was 16.6% (inactive). Besides, the inhibition of aggregation in experiment [2] is -22.5% (inactive). The nuclei count was found to be 99.6% in experiment [2] and 91.8% in experiment [3]. Besides, the fluorescence slope in experiment [4] was -0.517 (inactive). Moreover, the NADPH fluorescence slope in experiment [5] was -3.7e-05 (inactive). Besides, the slope in experiment [6] was 0.00492 (inactive).
Consider `CCC1CCCCN1C(=O)CSc1nnc(-c2ccco2)o1` (centres undefined), for which, in experiment [1], the cell count was 368. Also, the inhibition is 4.2% (inactive) in experiment [1], -80.6% (inactive) in experiment [3], -35.7% (inactive) in experiment [7] and -88.3% (inactive) in experiment [8]. For the same compound, in experiment [2], the inhibition of aggregation is -17.6% (inactive). In addition, the nuclei count in experiment [2] is 100%; in experiment [3], 104%. In addition, the fluorescence slope in experiment [4] was -0.487 (inactive). In addition, the NADPH fluorescence slope in experiment [5] was -7.3e-05 (inactive). In addition, the slope in experiment [6] is 0.00444 (inactive).
On to `COc1cc(OC)cc(-c2nnc(SCC(=O)Nc3cc(C)on3)o2)c1`, for which, in experiment [1], the cell count stood at 230. Besides, the inhibition in experiment [1] was 0.6% (inactive); in experiment [3] it was -264% (inactive); in experiment [7], 7.23% (inactive); in experiment [8], 31.7% (inactive). Moreover, the inhibition of aggregation in experiment [2] is 32.6% (inactive). For the same compound, the values for the nuclei count in experiment [2] and in experiment [3] were 77.5% and 111%, respectively. Besides, the fluorescence slope in experiment [4] was -0.347 (inactive). Further, the NADPH fluorescence slope in experiment [5] was -2.3e-05 (inactive). In experiment [6], the slope is 0.00422 (inactive).
With `CCOc1ccc(Cn2nnc(C(=O)Nc3cc(C)cc(C)c3)c2N)cc1`, the cell count in experiment [1] was 751. Also, the inhibition is -0.6% (inactive) in experiment [1], -46.9% (inactive) in experiment [3], 2.58% (inactive) in experiment [7] and 9.37% (inactive) in experiment [8]. Moreover, the inhibition of aggregation in experiment [2] is 12.1% (inactive). Besides, the nuclei count stood at 100% in experiment [2] and 108% in experiment [3]. In addition, in experiment [4], the fluorescence slope was -0.521 (inactive). Further, in experiment [5], the NADPH fluorescence slope is -2.6e-05 (inactive). Moreover, the slope in experiment [6] was 0.00695 (inactive).
Turning to `CCC(C)(NC(=O)CNC(C)=O)C(=O)NC1CCCCC1` (centres undefined), in experiment [1], the cell count was determined as 610. Besides, the inhibition in experiment [1] was -15.7% (inactive); in experiment [3] it was -24.9% (inactive); in experiment [7] it was -6.71% (inactive); in experiment [8] it was -2.23% (inactive). In addition, the inhibition of aggregation in experiment [2] is -1.1% (inactive). In addition, the nuclei count is 122% in experiment [2] and 116% in experiment [3]. Besides, in experiment [4], the fluorescence slope is -0.472 (inactive). Also, in experiment [5], the NADPH fluorescence slope was -0.000295 (inactive). Besides, in experiment [6], the slope was 0.00509 (inactive).
On to `Cc1cc(C)c2c(CC(=O)NCc3ccco3)coc2c1`, for which the cell count in experiment [1] came out at 262. Besides, the inhibition was 5.7% (inactive) in experiment [1], 34.3% (inactive) in experiment [3], 10.9% (inactive) in experiment [7] and 21.2% (inactive) in experiment [8]. Besides, in experiment [2], the inhibition of aggregation was 23.9% (inactive). Moreover, the nuclei count stood at 74.9% in experiment [2] and 60.6% in experiment [3]. Besides, the fluorescence slope in experiment [4] was -0.324 (inactive). Moreover, the NADPH fluorescence slope in experiment [5] is 4e-05 (inactive). In addition, the slope in experiment [6] was 0.00608 (inactive).
Regarding `CC(C)(C)NC(=O)CSc1nnc(-c2ccccn2)n1-c1ccccc1`, the cell count in experiment [1] came to 588. Moreover, the inhibition in experiment [1] is -10.6% (inactive); in experiment [3], -36.6% (inactive); in experiment [7], -7.01% (inactive); in experiment [8], 26.8% (inactive). In addition, in experiment [2], the inhibition of aggregation is -12.9% (inactive). For the same compound, the nuclei count in experiment [2] is 86.7%; in experiment [3], 122%. Further, the fluorescence slope in experiment [4] was -0.587 (inactive). Also, the NADPH fluorescence slope in experiment [5] was -2e-05 (inactive). For the same compound, the slope in experiment [6] is 0.00702 (inactive).
As to `CCOC(=O)c1ccccc1NC(=O)CSc1nccn1C`, the cell count in experiment [1] came to 436. The inhibition in experiment [1] is 9.7% (inactive); in experiment [3], -32.6% (inactive); in experiment [7], 8.57% (inactive); in experiment [8], 19.3% (inactive). For the same compound, the inhibition of aggregation in experiment [2] was -23.9% (inactive). The nuclei count in experiment [2] and in experiment [3] was 108% in each case. Also, the fluorescence slope in experiment [4] is -0.465 (inactive). The NADPH fluorescence slope in experiment [5] was -0.000118 (inactive). In addition, in experiment [6], the slope is 0.00604 (inactive).
Regarding `O=C(c1ccccc1Br)N1CCN(c2ccccc2)CC1`, in experiment [1], the cell count came out at 619. For the same compound, the inhibition in experiment [1] was 1.2% (inactive); in experiment [3], -38.7% (inactive); in experiment [7], 9.32% (inactive); in experiment [8] it was 14.8% (inactive). The inhibition of aggregation in experiment [2] was -1.6% (inactive). The nuclei count turned out to be 100% in experiment [2] and 123% in experiment [3]. The fluorescence slope in experiment [4] was -0.488 (inactive). The NADPH fluorescence slope in experiment [5] was -0.000203 (inactive). Besides, the slope in experiment [6] is 0.00488 (inactive).
`COC(=O)c1ccccc1NC(=O)C1CC=CCC1C(=O)O` (centres undefined): in experiment [1], the cell count turned out to be 373. In addition, the inhibition is 4.2% (inactive) in experiment [1], 0.7% (inactive) in experiment [3], 16.2% (inactive) in experiment [7] and 22.4% (inactive) in experiment [8]. Besides, the inhibition of aggregation in experiment [2] is -0.6% (inactive). The figures for the nuclei count in experiment [2] and in experiment [3] were 96.6% and 98.1%, respectively. Besides, the fluorescence slope in experiment [4] is -0.479 (inactive). Also, the NADPH fluorescence slope in experiment [5] is -3.3e-05 (inactive). Further, the slope in experiment [6] was 0.00613 (inactive).
Regarding `CC1CCCCC1NC(=O)CN1CCN(Cc2ccccc2Cl)C1=O` (centres undefined), the cell count in experiment [1] was determined as 667. Besides, the inhibition is -0.2% (inactive) in experiment [1], -22.2% (inactive) in experiment [3], 10.1% (inactive) in experiment [7] and 20.3% (inactive) in experiment [8]. In experiment [2], the inhibition of aggregation was 10.7% (inactive). For the same compound, the nuclei count in experiment [2] is 64.8%; in experiment [3], 98.9%. In addition, in experiment [4], the fluorescence slope is -0.455 (inactive). Moreover, the NADPH fluorescence slope in experiment [5] is -6.3e-05 (inactive). Further, the slope in experiment [6] is 0.00454 (inactive).
